From PubChem
The list is not random: actives were taken first. Their share in the collection is about 6.7%.
Pf Dd2 inh = blocks growth of Plasmodium falciparum Dd2 parasites | AID 1159554 | hit rate 2.3% among 94,000 | activity change, % at 10 µM | P. falciparum Dd2 growth, SYBR Green, 72 h; hits give low values; in the data active = activity change below about -80%
C diff growth = inhibitors of Clostridium difficile growth. Clostridium difficile clinical isolate growth, OD600, 24 h; hits give low values. growth activity, negative = inhibition, % at 16 µg/mL (by protocol). hit rate 0.25% among 86,000;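 active = mean growth activity at or below -80% and every replicate also at or below -80%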
Tcruzi prolif = T. cruzi proliferation inhibition. AID 624255. hit rate 5.9% among 77,000. T. cruzi beta-gal in NIH3T3, GalScreen luminescence, 90 h. inhibition, % at 8.34 µM;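 active = mean inhibition above about 93%, with at least 55% of replicates each passing it, limit read from the data, passing the limit was not always enough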
Numbers stand for hits; i = inactive; ? = inconclusive; nt = no result given; ! = not active in a repeat.

SMILES	Pf Dd2 inh	C diff growth	Tcruzi prolif
C[C@@H]1CCCCO[C@@H](CN(C)Cc2ccc(C(=O)Nc3ccccc3N)cc2)[C@@H](C)CN([C@H](C)CO)C(=O)c2cc(NS(=O)(=O)c3cccs3)ccc2O1	?	i	nt
C[C@@H]1CCCCO[C@H](CN(C)C(=O)Nc2ccccc2)[C@H](C)CN([C@@H](C)CO)C(=O)c2cc(NS(=O)(=O)c3ccccc3)ccc2O1	-84	nt	nt
O=C(C[C@@H]1C=C[C@H](NC(=O)Nc2ccc(C(F)(F)F)cc2)[C@H](CO)O1)NCc1ccccn1	i	i	i
C[C@@H]1CN([C@@H](C)CO)C(=O)c2cccc(NC(=O)CCCCCC(=O)Nc3ccccc3N)c2O[C@@H]1CN(C)C(=O)Nc1ccc(C(F)(F)F)cc1	-90	i	nt
Cc1ccccc1-c1ccc(C2[C@@H]3CN(S(=O)(=O)c4ccccc4C)C[C@H]2N3)cc1 (stereo partly drawn)	i	-98!	nt
CC(C)NC(=O)N(C)C[C@@H]1OCCCC[C@H](C)Oc2ccc(NC(=O)c3ccncc3)cc2C(=O)N([C@H](C)CO)C[C@@H]1C	i	i	i
C[C@@H]1CN([C@H](C)CO)C(=O)c2cc(NS(=O)(=O)c3ccc(Cl)cc3)ccc2O[C@@H](C)CCCCO[C@@H]1CN(C)Cc1ccncc1	i	i	i
C[C@H]1CN([C@@H](C)CO)S(=O)(=O)c2ccc(-c3cccnc3)cc2O[C@H]1CN(C)C	i	i	i
Cc1ccccc1S(=O)(=O)N(C)C[C@H]1OCc2ccccc2-c2c(n(C)c3ccccc23)C(=O)N([C@H](C)CO)C[C@H]1C	-84	nt	i
C[C@@H]1CCCCO[C@@H](CN(C)Cc2ccc(Cl)c(Cl)c2)[C@@H](C)CN([C@@H](C)CO)C(=O)c2cc(NS(=O)(=O)c3ccccc3)ccc2O1	i	i	i
C[C@@H]1CN([C@@H](C)CO)S(=O)(=O)c2ccc(C#CC3CCCC3)cc2O[C@H]1CN(C)Cc1cccnc1	i	i	i
CCCN(C)C[C@@H]1Oc2ncc(C#Cc3ccc(OC)c(OC)c3)cc2C(=O)N([C@H](C)CO)C[C@@H]1C	-82.3	i	i
CO[C@H]1CN(C)C(=O)c2cc(NC(=O)Nc3ccc(Cl)cc3)ccc2OC[C@H](C)NC[C@@H]1C	i	i	i
O=C(C[C@@H]1C=C[C@@H](NC(=O)c2ccccc2)[C@H](CO)O1)Nc1ccc(-c2ccccc2)cc1	i	i	i
C[C@H]1CN([C@@H](C)CO)C(=O)c2ccccc2-c2ccccc2CO[C@H]1CN(C)Cc1ccc(C(F)(F)F)cc1	-92	i	nt
CCCN(C)C[C@@H]1Oc2cc(-c3cccnc3)ccc2S(=O)(=O)N([C@@H](C)CO)C[C@@H]1C	i	i	i
COc1cccc(C#Cc2ccc([C@H]3[C@@H](C#N)N(C(=O)C4CCCC4)[C@@H]3CO)cc2)c1	-83.3	i	nt
COc1ccc2c3c([nH]c2c1)[C@H](CO)N(Cc1ccncc1)CC31CN(C(=O)Cc2ccncc2)C1	i	i	nt
O=C(C[C@H]1CC[C@@H]2[C@H](COC[C@@H](O)CN2C(=O)Nc2ccc(Cl)c(Cl)c2)O1)NCc1ccc(F)cc1	i	i	i
C[C@@H]1CN([C@H](C)CO)C(=O)c2c(c3ccccc3n2C)-c2ccccc2CO[C@@H]1CN(C)S(=O)(=O)c1ccc([N+](=O)[O-])cc1	i	i	nt
C/C=C/c1cnc2c(c1)C(=O)N([C@H](C)CO)C[C@H](C)[C@@H](CN(C)Cc1ccc(F)cc1)O2	i	i	i
C/C=C/c1ccc([C@@H]2[C@H](C#N)N(c3ncc(CC)s3)[C@H]2CO)cc1	i	i	i
C[C@H]1CCCCO[C@H](CN(C)C(=O)Nc2ccc3c(c2)OCO3)[C@@H](C)CN([C@@H](C)CO)C(=O)c2cc(NC(=O)C3CCCCC3)ccc2O1	-88.8	i	i
C[C@@H]1CCCCO[C@@H](CN(C)Cc2ccc(Cl)c(Cl)c2)[C@@H](C)CN([C@@H](C)CO)C(=O)c2cc(NC(=O)Nc3ccccc3)ccc2O1	i	i	i
C[C@H](CO)N1C[C@H](C)[C@H](CN(C)C(=O)Nc2cccc(Cl)c2Cl)OCc2ccccc2-c2c(n(C)c3ccccc23)C1=O	i	i	nt
SMILES	Pf Dd2 inh	C diff growth	Tcruzi prolif
CCNC(=O)C[C@H]1CC[C@@H](NS(=O)(=O)c2ccc(C)cc2)[C@@H](CO)O1	i	i	i
COc1cc(CO)cc(I)c1O[C@H]1C=C(C(=O)NCCO)C[C@@H](NCc2ccccc2F)[C@@H]1O	nt	i	nt
C[C@@H]1CCCCO[C@@H](CN(C)Cc2ccc3c(c2)OCO3)[C@@H](C)CN([C@H](C)CO)C(=O)c2cc(NC(=O)CCCCCC(=O)Nc3ccccc3N)ccc2O1	-85	i	nt
COc1ccc(C#Cc2ccc([C@H]3[C@@H](CO)N4CCCCN(Cc5ccncc5)C[C@H]34)cc2)cc1	-83.4	i	i
CCCC#Cc1ccc2c(c1)O[C@H](CN(C)C(=O)C1CCCCC1)[C@@H](C)CN([C@H](C)CO)S2(=O)=O	i	i	i
COc1ccc2c3c([nH]c2c1)[C@H](CO)N(Cc1cccc(F)c1)CC31CN(C(C)=O)C1	i	i	nt
O=S(=O)(c1ccc(F)cc1)N1CCCCN2[C@H](C1)[C@H](c1ccc(-c3ccccc3)cc1)[C@@H]2CO	i	i	i
O=C(c1ccc(F)cc1)N1CC(=O)N2[C@@H](CO)[C@@H](c3ccc(C#CC4CC4)cc3)[C@@H]2C1	i	i	nt
Cc1ccc(S(=O)(=O)N(C)C[C@H]2Oc3c(NC(=O)CCCCCC(=O)Nc4ccccc4N)cccc3C(=O)N([C@H](C)CO)C[C@H]2C)cc1	-90	i	nt
C[C@@H]1CN([C@H](C)CO)C(=O)c2cc(C#CCc3ccccc3)cnc2O[C@H]1CN(C)C(=O)C1CCC1	-87	i	i
CN1c2ccc(C#Cc3ccc(F)cc3)cc2[C@@H]2[C@@H](CCN2C(=O)CN2CCOCC2)[C@H]1CO	i	i	i
O=C(O)C[C@@H]1C[C@H]2c3cc(NC(=O)Nc4ccc(F)cc4)ccc3O[C@H]2[C@H](CO)O1	i	i	i
CN1c2ccc(Br)cc2[C@H]2[C@H](CCN2C(=O)c2ccc(F)cc2)[C@H]1CO	i	i	i
C[C@H](CO)N1C[C@H](C)[C@@H](CN(C)Cc2ccc(C(=O)Nc3ccccc3N)cc2)Oc2ccc(NS(=O)(=O)c3ccccc3)cc2CC1=O	-83.4	i	i
CCCNC(=O)Nc1ccc2c(c1)C(=O)N(C)C[C@H](OC)[C@@H](C)CN(C(=O)C1CCOCC1)[C@H](C)CO2	i	nt	i
COCC(=O)N1CC2(C1)CN(Cc1cc(F)ccc1F)[C@H](CO)c1[nH]c3cc(OC)ccc3c12	-87	i	nt
Cc1noc(C)c1NC(=O)Nc1ccc2c(c1)C(=O)N([C@@H](C)CO)C[C@H](C)[C@H](CN(C)C(=O)Nc1ccc3c(c1)OCO3)OCCCC[C@H](C)O2	i	i	i
CC(=O)N1[C@H](CO)[C@@H](c2ccccc2)C12CN(C(=O)c1ccccn1)C2	i	i	nt
COc1ccc(CN2CC3(CN(C(=O)Cc4ccccc4)C3)c3c([nH]c4cc(OC)ccc34)[C@@H]2CO)cc1	-85.7	i	nt
O=C(C[C@H]1CC[C@@H](NC(=O)NC2CCCCC2)[C@H](CO)O1)NCc1ccc(Cl)cc1	i	i	i
O=S(=O)(c1ccccc1)N1CCCCN2[C@H](C1)[C@H](c1ccc(C#CC3CCCC3)cc1)[C@@H]2CO	i	i	i
CC=Cc1ccc2n(c1=O)C[C@@H]1[C@@H](CO)[C@H](C(=O)NCc3ccccc3)N(CCC(F)(F)F)[C@H]21 (mixture of isomers)	i	i	i
